From PubChem BioAssay
In the library only some 3% were active in any assay of this set; here they are far more common.
Nrf2 ARE act: qHTS of Nrf2 Activators. Potency, µM (doses to about 46.1 µM), usual class: activators. actives 0.31% (n = 410,000). AREc32 ARE-luciferase reporter (MCF7-derived line), luminescence, 24 h. AID 624171, 2012; note: nearly all actives have a fitted effect of over 65% in size
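Luminescent ARE reporter assay in AREc32_Fluc cells: overnight plating at 37 deg C, 24 hr compound incubation, Steady-Glo added, 30 min RT before reading.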
TrxR1 substrate: qHTS Assay for Substrates of Mammalian Selenoprotein Thioredoxin Reductase 1 (TrxR1): qHTS; Thioredoxin reductase 1, cytoplasmic (Rattus norvegicus), O89049; purified TrxR1 substrate turnover, NADPH consumption readout; Potency, µM (highest dose often 114 µM); actives 0.01% (n = 390,000); AID 588456, 2011; note: nearly all actives have a fitted effect of over 50% in size
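Rat TrxR1, dispensed at 90 nM, was prereduced with 400 uM NADPH (final) for 5 min at ~22 deg C, then incubated with compound 15 min before 400 uM selenite. A first-read NADPH fluorescence drop versus no-compound background flagged substrates.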
A549 tox: Nrf2 qHTS screen for inhibitors: counterscreen for cytotoxicity | Potency, µM (highest dose often 46 µM), most hits filed as inhibitors | AID 504648, 2011 | actives 0.16% (n = 390,000) | A549 ARE-Fluc cells, CellTiter-Fluor viability, 18-24 h
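Cytotoxicity counterscreen: CellTiter-Fluor fluorescence was measured in A549 ARE_Fluc cells after 18-24 h of compound exposure in a concentration series. The subsequent BugLite luminescent read reports ARE-luciferase activity.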
GALK inhibitor: qHTS Assay for Inhibitors of Human Galactokinase (GALK); Potency, µM (doses to about 57.5 µM), actives largely listed as inhibitors; Purified GALK, Kinase-Glo residual ATP luminescence; actives 0.007% (n = 270,000); P51570
Target sequence (P51570 whole entry, looked up): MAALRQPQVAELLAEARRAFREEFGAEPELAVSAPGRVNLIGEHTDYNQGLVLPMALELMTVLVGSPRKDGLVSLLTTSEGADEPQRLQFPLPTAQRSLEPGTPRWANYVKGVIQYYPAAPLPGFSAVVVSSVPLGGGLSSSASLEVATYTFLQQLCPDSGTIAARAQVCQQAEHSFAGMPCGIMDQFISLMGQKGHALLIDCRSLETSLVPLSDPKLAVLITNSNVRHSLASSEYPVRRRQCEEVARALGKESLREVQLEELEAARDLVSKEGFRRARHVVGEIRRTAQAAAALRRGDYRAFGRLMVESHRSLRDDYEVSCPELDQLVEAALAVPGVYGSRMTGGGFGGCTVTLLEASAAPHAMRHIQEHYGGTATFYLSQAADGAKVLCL
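GALK at 5 nM final was combined with compound, 35 uM ATP and 100 uM galactose in HEPES pH8.0 with MgCl2 and DTT. The reaction ran one hour at room temperature before luminescent ATP detection.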
TrxR1 inh: qHTS Assay for Inhibitors of Mammalian Selenoprotein Thioredoxin Reductase 1 (TrxR1): qHTS; recombinant rTrxR1, NADPH fluorescence consumption, selenite substrate; Potency, µM (top dose mostly 114 µM), most hits filed as inhibitors; actives 1% (n = 390,000); AID 588453, 2011; note: nearly all actives have a fitted effect of over 65% in size
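Rat TrxR1 (90 nM in the dispensed reagent) was pre-reduced with 400 uM NADPH for 5 min at room temperature, then incubated with compound for 15 min. After 400 uM selenite was added, NADPH fluorescence (Ex 340/Em 450 nm) was followed for 8 min.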
Nrf2 block: Nrf2 qHTS screen for inhibitors; A549 ARE-Fluc reporter, luciferase luminescence, 18-24 h; Potency, µM (series often up to 46 µM), most hits filed as inhibitors; actives 2.1% (n = 360,000); note: nearly all actives have a fitted effect of over 60% in size
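Quantitative HTS in A549 cells stably bearing an antioxidant response element-firefly luciferase construct. Inhibition of Nrf2-driven transcription was scored by luminescence after 18-24 h of compound exposure at 37 °C.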
Numbers stand for hits; i = inactive; ? = inconclusive; nt = no result given; [ ] = another dose, or the depositor's remark. Calls come from the whole dose curve; as a rule, active = well fitted curve in the direction sought with a large enough effect; inconclusive = small, poorly fitted or top-dose-only effect, or another doubt; inactive = no such curve, though single readings can be large; an effect the other way counts as inactive or inconclusive.

SMILES	Nrf2 ARE act	TrxR1 substrate	A549 tox	GALK inhibitor	TrxR1 inh	Nrf2 block
O=C1CCCC2=C1C1(CCOCC1)N=C(Nc1nc3ccccc3o1)N2	nt	nt	i	nt	nt	?
CCOC(=O)c1c(C)[nH]c(C(=O)Nc2ccc(C)c(Cl)c2)c1C	nt	nt	nt	i	nt	nt
O=C(NCC1CCCO1)c1nn2c(C(F)(F)F)cc(-c3ccc(Br)o3)nc2c1Br (stereo not given)	i	i	i	i	14.1µM	?
Cc1ccc(NS(=O)(=O)c2c(C)nc3sc(C)c(C)n3c2=O)cc1F	i	i	i	nt	i	20.6µM
COCC1CCCCN1C(=O)c1cc(COc2ccc3ncccc3c2)on1 (stereo not given)	i	i	i	i	i	?
CCN(CC)CCN(C(=O)CCS(=O)(=O)c1ccccc1)c1nc2cc3c(cc2s1)OCO3	i	i	i	i	14.1µM	i
Cc1ccc(NC(=O)COc2ccccc2)cc1S(=O)(=O)N1CCCCC1	i	nt	nt	nt	nt	nt
COc1ccc(S(=O)(=O)N2CCOCC2)cc1NC(=O)CN1C(=O)NC2(CCC(C)CC2)C1=O (stereo not given)	i	nt	nt	nt	nt	nt
COc1ccc2nc(C(F)(F)Cl)c(C#N)c(N)c2c1	i	i	i	i	i	20.6µM
CCOc1ccc(CN(C)C(=O)CCNC(=O)c2ccco2)cc1	i	i	i	nt	i	i
CS(=O)(=O)N1CCC(N2CCN(Cc3ccc(F)cc3)C(=O)C2=O)CC1	i	i	i	nt	i	?
COc1ccc(CN(C(=O)/C=C/c2ccco2)C2CCS(=O)(=O)C2)cc1OC (stereo not given)	i	i	i	i	15.8µM	i
CN(CC(=O)Nc1ccc(Cl)c(C(F)(F)F)c1)C(=O)c1ccc(OCC2CCCO2)cc1 (stereo not given)	i	i	?	nt	i	16.4µM
COc1cc(C(=O)Nc2ccc3[nH]c(=O)sc3c2)cc(OC)c1OC	i	i	i	nt	i	i
Cc1ccc(-c2nc3cnccn3c2Nc2ccccc2)o1	i	i	i	i	39.8µM	i
COc1ccc2cc(-c3cc(C(=O)OCC(=O)NC4CCS(=O)(=O)C4)c4ccccc4n3)ccc2c1 (stereo not given)	i	i	i	i	i	11.6µM
COc1ccc(NC(=O)N2CCC(CN3CCCC3)CC2)c(OC)c1	i	i	i	nt	i	i
CCOc1ccc(CN(C)C(=O)CCl)cc1	?	i	i	i	18µM	i
CC(=O)N1CCc2c(sc3c2c(=O)n(CCc2ccccc2)c(=O)n3Cc2ccccc2C)C1	i	i	i	nt	i	18.4µM
Cc1cc(C(=O)COc2ccccc2C(N)=O)c(C)n1CC1CCCO1 (stereo not given)	i	i	i	i	i	4.6µM
COc1ccc(/C=C/C2=Nc3ccccc3NC(C)(C)C2)cc1OC	?	i	i	i	i	i
O=C(N/N=C/C(Cl)=C/c1ccccc1)c1ccncc1	22µM	i	i	i	i	i
C=C1C=CS(=O)(=O)N(Cc2ccccc2)C1	nt	i	i	nt	35.5µM	i
COc1ccccc1CNC(=O)C1CCN(Cc2cc3ccccc3n2Cc2cccc(C)c2)CC1	i	i	i	nt	i	nt
CC(=O)N1CCc2c(sc3c2c(=O)n(CCc2ccccc2)c(=O)n3Cc2ccc(Cl)cc2)C1	i	i	i	nt	i	?
SMILES	Nrf2 ARE act	TrxR1 substrate	A549 tox	GALK inhibitor	TrxR1 inh	Nrf2 block
Cc1ccc(C)c(NC(=O)c2nc(S(=O)(=O)Cc3ccc(F)cc3)ncc2Cl)c1	i	i	?	nt	1.6µM	i
COc1cc(NC(=O)Cn2c(=O)nc(-c3ccccc3F)c3cc(Cl)ccc32)cc(OC)c1	i	i	i	nt	i	nt
CCOc1cc(C(=O)N(Cc2nc(-c3ccc(C)cc3)no2)C(C)C)cc(OCC)c1OCC	i	i	i	nt	i	?
CCn1ccc(=N)cc1	i	i	i	i	i	nt
CC#CCOC(=O)c1c(C)nc2sc3c(c2c1N)CC[C@@H](O)C3	nt	i	nt	nt	i	nt
CCOc1ccc(Nc2nc(C)c(NC(=O)c3cccc(F)c3)c(Nc3ccc(OCC)cc3)n2)cc1	i	i	i	nt	i	i
CC(=O)c1c(C)oc2ccc(NS(=O)(=O)c3ccc(C(C)C)cc3)cc12	i	i	i	nt	i	13µM
CCOC(=O)c1cnc(-n2nc(C)cc2C)nc1NNc1nc(-c2ccccc2)cc(-c2ccccc2)n1	i	i	?	nt	i	8.2µM
CCCCC(=O)Nc1ccc(C)c(S(=O)(=O)N2CCCCCC2)c1	i	i	?	nt	i	16.4µM
COc1ccc(C(C)=O)cc1COC(=O)c1cc(C)oc1C	i	i	i	i	10µM	i
Cc1cccc(NC(=O)CSc2nnc(-c3ccco3)c(-c3ccco3)n2)c1	?	i	i	i	8.9µM	?
COc1ccc2[nH]c(C(=O)N3CCc4ccccc4C3)c(C)c2c1	i	i	i	i	i	18µM
CCOc1ccc(-n2c(=O)c3c(C)c(C)sc3n(CC(=O)NCCc3ccccc3)c2=O)cc1	i	i	i	nt	i	i
O=C1CCC(=O)N1c1ccccc1-c1ccccc1	i	i	i	i	i	i
Cc1nc(N2CCCC2)ncc1C(=O)NCc1cccc(Cl)c1	i	i	i	nt	i	nt
O=C1ON=C(c2cccc([N+](=O)[O-])c2)/C1=C/c1ccc(O)cc1	i	i	i	i	7.9µM	i
CC1=C(C(=O)NCc2cccc(F)c2)C2(CCCCC2)OC1=O	i	i	i	nt	i	?
CCOC(=O)N1CCC(n2c(SCC(=O)Nc3ccccc3OC)nc3ccccc3c2=O)CC1	i	i	nt	i	i	14.6µM
O=C(CN1C(=O)c2ccccc2S1(=O)=O)c1ccccc1	i	i	i	i	i	nt
O=C(NCc1ccco1)C1Cc2ccccc2CN1C(=O)c1ccco1 (stereo not given)	i	i[11.4 µM]	i	i	i	i
CC(C)c1nnc(NC(=O)c2nc(SCc3ccc(F)cc3)ncc2Cl)s1	i	i	i	nt	i	i
CC(C)OCCCNc1ncnc2c1[nH]c1ccccc12	i	i	i	i	i	11.6µM
COc1ccc(C2C=C(c3ccc(Cl)cc3)Nc3nc(-c4ccc(Cl)cc4)nn32)cc1 (stereo not given)	i	i	i	nt	i	i
CC1CCN(c2ccc(-c3nc(C(C)C)no3)cc2[N+](=O)[O-])CC1	i	i	i	nt	i	i
